This passage reports outcome and AC50 results from PubChem BioAssay (EPA / NIEHS).

Where “and” joins values, the source holds several entries; their conditions need not be identical. Equal values may be shown once. More than one record can exist for a structure, and the calls need not agree. Calls of active or inactive are those of the source. How the source made its calls: active means hit-call score of the fitted dose curve at least 0.9, where 1 is the maximum; inactive means score below 0.9.

The assay in a line: ATG_E_Box_CIS: Attagene CIS-FACTORIAL HepG2 Assay for human Enhancer Box (E-box) (AID 2282936). The settings on record: HepG2 E-box cis-reporter transcription, actives raise or lower the signal. The procedure: ATG_CIS is a cell-based, multiplexed-readout assay that uses HepG2, a human liver cell line, with measurements taken at 24 hours after chemical dosing in a 24-well plate.ATG_E_Box_CIS is one of 52 assay component(s) measured or calculated from the ATG_CIS assay. It is designed to make measurements of mRNA induction, a form of inducible reporter, as detected with fluorescence intensity signals by Reverse transcription polymerase chain reaction (RT-PCR) and Capillary electrophoresis technology.Data from the assay component ATG_E_Box_CIS was analyzed into 1 assay endpoint. This assay endpoint, ATG_E_Box_CIS, was analyzed with bidirectional fitting relative to DMSO as the negative control and baseline of activity. Using a type of inducible reporter, measures of mRNA for gain or loss-of-signal activity can be used to understand the reporter gene at the transcription factor-level as they relate to the gene USF1. Furthermore, this assay endpoint can be referred to as a primary readout, because this assay has produced multiple assay endpoints where this one serves a reporter gene function. To generalize the intended target to other relatable targets, this assay endpoint is annotated to the dna binding intended target family, where the subfamily is basic helix-loop-helix protein.
Human liver HepG2 cells are transiently transfected with multiple reporter transcription units (MRTUs) in 6-well plates using FuGene 6 reagent (Roche; 3 ml FuGene/1 mg DNA). The MRTU constructs are regulated by a cis-regulating element (promoter). […] A major difference between the CIS and TRANS system is that in CIS activities of endogenous TFs are measured, whereas the TRANS assay evaluates changes in activities of exogenous, chimeric NR-Gal4 proteins. […] At the end of 24 hour incubation, total RNA was isolated using TriZol reagent (Invitrogen). The isolated RNA is then reverse-transcribed using oligo(dT) primer and Mo-MLV reverse transcriptase (Invitrogen) with DNAse I (Ambion) treatment for 30 min. The one-tenth of the produced cDNA was amplified by PCR using Taq DNA polymerase (Invitrogen) and two reporter sequence-specific primers. The PCR products were fluorescently labeled by primer extension with 6-arboxyfluorescein (6-FAM) 5'-labeled reporter sequence-specific primer (2 min at 95 C, 20 s at 68 C and 10 min at 72 C) and these products were digested with 5U of HpaI (New England Biolabs) for 2h at 37 C. The fragments were purified using Qiaquick PCR columns (Qiagen), analyzed on an ABI 3130xL genetic analyzer (Applied Biosystems) with peak positions identified by using a set of X-rhodamine (ROX)-labeled MapMarker1000 molecular weight standards (BioVentures). The raw capillary electrophoresis data was processed using Attagraph software (Attagene).
Consider `COS(=O)(=O)c1ccc(C)cc1`, for which the result was inactive.
The same measure, in the same setting: for `O=[N+]([O-])c1ccc(O)c([N+](=O)[O-])c1` the value was “inactive”; for `CCOC(=O)CP(=O)(OCC)OCC`, “inactive”.
As for `CC(C)OC(=O)Nc1ccccc1`, the outcome was inactive.
The same measure, in the same setting: the result for `CCC(=O)c1ccccc1` reads “inactive”; that for `COP(=O)(OC)O/C(=C\Cl)c1cc(Cl)c(Cl)cc1Cl`, “inactive”.
The same measure, in the same setting: the result for `O=C(O)Cc1ccccc1` reads “inactive”; that for `ClCCBr`, “inactive”; that for `COc1cc(OC)nc(NC(=O)NS(=O)(=O)c2ncccc2C(=O)N(C)C)n1`, “inactive”.
`COc1cc(-c2ccc(N)c(OC)c2)ccc1N`: the AC50 was 43.2 µM (active) and the outcome was inactive.
Regarding `CC(C)C1CCC(Cc2ccc(Cl)cc2)C1(O)Cn1cncn1` (stereo not given), the result was inactive.
On the same count and under the same terms, the result for `COP(=S)(OC)Oc1c(Cl)cc(C)cc1Cl` reads “inactive”.
As for `C[C@]12CCC(=O)C[C@@H]1CC[C@@H]1[C@@H]2CC[C@]2(C)[C@@H](O)CC[C@@H]12`, the result was inactive; the AC50 was 24 µM (active) and 23.2 µM (active) and 13.8 µM (active).
In the case of `[O-][Cl+2]([O-])O`, the outcome was inactive.
Same read-out and setting: the result for `CC(C)c1cccc(C(C)C)c1O` reads “inactive”; that for `O=[N+]([O-])c1ccc2c3c(cccc13)CC2`, “inactive”; that for `CCC[CH2][Sn]([CH2]CCC)([CH2]CCC)[O]C(=O)c1ccccc1`, “inactive”.
Consider `COP(=S)(OC)Oc1ccc(Sc2ccc(OP(=S)(OC)OC)cc2)cc1`, for which the result was inactive.
As for `Oc1cccc2cccnc12`, the AC50 is 69.2 µM (active) and the result was inactive.
On to `C=C(C)C#N`, for which the outcome was inactive.
For `CC(=[OH+])/C=C(/C)[O-].CC(=[OH+])/C=C(/C)[O-].CC(=[OH+])/C=C(/C)[O-].[Fe]`, the result was inactive.
Still for that read-out and setting: for `NC(=O)O` the value was “inactive”; for `C=CC(=O)OCCCCCC(C)C`, “inactive”.
In the case of `Cl/C=C\C[N+]12CN3CN(CN(C3)C1)C2`, the AC50 was 76.9 µM (active).
In the case of `C=CC#N`, the outcome was inactive.
The same measure, in the same setting: the result for `O=CC=O` reads “inactive”.
The same measure, in the same setting: for `O=C(O)C(Cl)(Cl)Cl` the value was “inactive”.
On to `CCC(C)c1cccc(C(C)CC)c1O` (stereo not given), for which the outcome was inactive.
Still for that read-out and setting: the result for `O=C(Cl)c1ccc(Cl)cc1` reads “inactive”.
As for `CC(C)(C)CC(C)(C)c1ccc(O)cc1`, the AC50 was 8.06 µM (active) and the result was inactive.
Take `O=C(Nc1ccc2[nH]ccc2c1)c1cc2cc(F)ccc2n1Cc1cccc(F)c1`: the AC50 is 19.2 µM (active).
Consider `CC(C)c1ccc(CO)cc1`, for which the outcome was inactive.
Still for that read-out and setting: for `CN(CCCC(=O)c1cccnc1)N=O` the value was “inactive”; for `CCOP(=S)(OCC)Oc1nc(Cl)c(Cl)cc1Cl`, “inactive”.
`Clc1ccc(COC(Cn2ccnc2)c2ccc(Cl)cc2Cl)cc1` (stereo not given): the outcome was inactive.
On the same count and under the same terms, the result for `ClC1(Cl)C2(Cl)C3(Cl)C4(Cl)C(Cl)(Cl)C5(Cl)C3(Cl)C1(Cl)C5(Cl)C24Cl` (stereo not given) reads “inactive”.
